PubChem BioAssay (NCI)
About 83,000 compounds went through this panel and 20% of them were active in at least one assay; those are over-represented in the sample as a whole.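 In brief: 96-well plates, 48 h treatment, single concentration, percent growth endpoint.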 Unmarked numbers belong to inactive results. Active and inactive are the calls of the source. How the source made its calls: active means growth percent below 10; inactive means the rest.

Assays:
Experiment in all cases: NCI-60 one-dose screen, 48 h (100 = growth as untreated, 0 = no growth, -100 = all killed)
[1] = tested on: NCI-H23 lung; details: 10 µM unless noted
[2] = tested on: NCI-H226 lung; details: 10 µM unless noted
[3] = tested on: NCI-H322M lung; details: 10 µM unless noted
[4] = tested on: HOP-62 NSCLC; details: 10 µM unless noted
[5] = tested on: NCI-H460 lung; details: 10 µM unless noted
[6] = tested on: HOP-92 NSCLC; details: 10 µM unless noted
[7] = tested on: NCI-H522 lung; details: 10 µM unless noted
[8] = tested on: A549/ATCC NSCLC; details: 10 µM unless noted
[9] = tested on: 786-0 renal; details: 10 µM unless noted
[10] = tested on: COLO 205 colon; details: 10 µM unless noted
[11] = tested on: DU-145 prostate; details: 10 µM unless noted
[12] = tested on: K-562 leukemia; details: 10 µM unless noted
[13] = tested on: MALME-3M melanoma; details: 10 µM unless noted
[14] = tested on: MDA-MB-231 breast; details: 10 µM unless noted
[15] = tested on: RXF 393 renal; details: 10 µM unless noted
[16] = tested on: SF-268 CNS; details: 10 µM unless noted
[17] = tested on: SF-295 CNS; details: 10 µM unless noted
[18] = tested on: SF-539 CNS; details: 10 µM unless noted
[19] = tested on: UACC-257 melanoma; details: 10 µM
[20] = tested on: M14 melanoma; details: 10 µM unless noted

CCOC(=O)c1c(NC(=O)c2ccc(C(C)(C)C)cc2)sc2cc(OCCN3CCCCC3)ccc12
growth [1]: 88.6% | growth [2]: 101% | growth [3]: 83.1% | growth [4]: 91.1% | growth [5]: 13.9% | growth [6]: 66.1% | growth [7]: 96.8% | growth [8]: 77% | growth [9]: 75.5% | growth [10]: 25.6% | growth [11]: 71.5% | growth [12]: 16% | growth [13]: 97% | growth [14]: 70.1% | growth [15]: 68.1% | growth [16]: 90.6% | growth [17]: 99.7% | growth [18]: 82.1% | growth [19]: 100% | growth [20]: 89.3%

COc1ccc(S(=O)(=O)n2cc(C=O)c3ccccc32)c(OC)c1
growth [1]: 79.4% | growth [2]: 70.6% | growth [3]: 102% | growth [4]: 77.9% | growth [5]: 98.5% | growth [6]: 43.3% | growth [7]: 97.7% | growth [8]: 93.2% | growth [9]: 94.2% | growth [10]: 108% | growth [11]: 103% | growth [12]: 14.4% | growth [13]: 79.7% | growth [14]: 95.5% | growth [15]: 95.3% | growth [16]: 73.6% | growth [17]: 99.9% | growth [18]: 78.6% | growth [19]: 82.5% | growth [20]: 52.8%

O=C(COc1ccc(C2SCC(=O)N2c2ccc(F)cc2)cc1)c1ccccc1 (stereo not given)
growth [1]: 95.6% | growth [2]: 91.7% | growth [3]: 98.3% | growth [4]: 95.5% | growth [5]: 108% | growth [6]: 76.7% | growth [7]: 84.1% | growth [8]: 87.9% | growth [9]: 102% | growth [10]: 112% | growth [11]: 104% | growth [12]: 91.6% | growth [13]: 97.9% | growth [14]: 81.4% | growth [15]: 102% | growth [16]: 89.4% | growth [17]: 94.5% | growth [18]: 102% | growth [19]: 100% | growth [20]: 93.6%

Nc1ccc(-c2nnc(SCc3ccc(O)c4ncccc34)o2)cc1
growth [1]: 3.69% (active) | growth [2]: -12.5% (active) | growth [3]: -0.446% (active) | growth [4]: -5.24% (active) | growth [5]: -46.8% (active) | growth [6]: -36.8% (active) | growth [7]: -2.05% (active) | growth [8]: -1.54% (active) | growth [9]: 7.93% (active) | growth [10]: 1.77% (active) | growth [11]: 9.69% (active) | growth [12]: 3.52% (active) | growth [13]: -2.77% (active) | growth [14]: 33.8% | growth [15]: -14.8% (active) | growth [16]: 1.12% (active) | growth [17]: -21.6% (active) | growth [18]: -14.1% (active) | growth [19]: -20.4% (active) | growth [20]: -38.8% (active)

NC(=O)C(=Cc1ccc(Cl)cc1)C(N)=O
growth [1]: 74.5% | growth [2]: 65.3% | growth [3]: 79.6% | growth [4]: 95.9% | growth [5]: 89% | growth [6]: 34.8% | growth [7]: 46.5% | growth [8]: 74.5% | growth [9]: 70.7% | growth [10]: 81.3% | growth [11]: 39.7% | growth [12]: 31.8% | growth [13]: 82% | growth [14]: 80.3% | growth [15]: 62.9% | growth [16]: 84.8% | growth [17]: 71.9% | growth [18]: 55.6% | growth [19]: 68.3% | growth [20]: 70.3%

CC1COc2c(N3CCN(C)CC3)c(F)cc3c(=O)c(C(=O)N/N=C/c4cc[nH]c4)cn1c23 (stereo not given)
growth [1]: 41.1% | growth [2]: 50% | growth [3]: 65.7% | growth [4]: 38% | growth [5]: 0.46% (active) | growth [6]: 28% | growth [7]: 13.8% | growth [8]: -5.87% (active) | growth [9]: 1.52% (active) | growth [10]: 54.4% | growth [11]: 42% | growth [12]: -27.8% (active) | growth [13]: -3.02% (active) | growth [14]: 44.4% | growth [15]: 16% | growth [16]: 59.1% | growth [17]: 70.3% | growth [18]: 38.5% | growth [19]: -74.5% (active) | growth [20]: -79.8% (active)

C=C(C)[C@@H]1CC[C@]2(COS(C)(=O)=O)CC[C@]3(C)[C@H](CC[C@@H]4[C@@]5(C)CCCNC(C)(C)[C@@H]5CC[C@]43C)[C@@H]12
growth [1]: 82% | growth [2]: 86.5% | growth [3]: 94.7% | growth [4]: 101% | growth [5]: 13.5% | growth [6]: 76.4% | growth [7]: 85.4% | growth [8]: 54.2% | growth [9]: 91.5% | growth [10]: 0.735% (active) | growth [11]: 42.1% | growth [12]: 1.12% (active) | growth [13]: 97% | growth [14]: 91.6% | growth [15]: 85.3% | growth [16]: 106% | growth [17]: -40.1% (active) | growth [18]: 84.9% | growth [19]: 107% | growth [20]: 84%

O=S(=O)(NC1CC2CCC1C2)c1ccc2c(c1)C(=NO)c1cc(S(=O)(=O)NC3CC4CCC3C4)ccc1-2 (stereo not given)
growth [1]: -84.2% (active) | growth [2]: 75.2% | growth [3]: 58.3% | growth [4]: -70.5% (active) | growth [5]: 23.5% | growth [6]: -4.1% (active) | growth [7]: 32.4% | growth [8]: 75% | growth [9]: 31.3% | growth [10]: 85.5% | growth [11]: 4.92% (active) | growth [12]: 11.9% | growth [13]: -78.9% (active) | growth [14]: -21.9% (active) | growth [15]: -9.66% (active) | growth [16]: 8.95% (active) | growth [17]: 62.9% | growth [18]: -35% (active) | growth [19]: 105% | growth [20]: 24.9%
